# Experimental data from PubChem BioAssay (NCATS).
# Values without a mark were called inactive. Inconclusive results are not listed. Calls of active or inactive are those of the source. Unless noted, the call rests on the fitted dose curve; in most records, active means well fitted curve in the direction sought with a large enough effect; inconclusive means small, poorly fitted or top-dose-only effect, or another doubt; inactive means no such curve, though single readings can be large; an effect the other way counts as inactive or inconclusive.
# Experiments:
# PA-1 = assay: Primary qHTS to identify gynecologic anti-cancer compounds using libraries of approved drugs and bioactive compounds (AID 1345084); details: Gynecologic cancer cell panel viability, ATPlite luminescence, 48 h; series mostly up to 57.5 µM; further: nearly all actives have a fitted effect of over 55% in size; further: potency means the concentration at half of the fitted maximal effect; on activity change, negative = cytotoxicity: on the % scale 0 is the no-effect control and ±100 the full control effect
# In short: (§1)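 Cells, 1,000 per well, were allowed to settle for 16 h at 37 C before compound addition. Five concentrations were tested for 48 h, and viability was read by ATPlite luminescence after 15 min at room temperature.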
# Tov112D = assay: as above; details: Gynecologic cancer cell panel viability, ATPlite luminescence, 48 h; series mostly up to 57.5 µM
# In short: as §1
# Tov-21-G = assay: as above; details: Gynecologic cancer cell panel viability, ATPlite luminescence, 48 h; series mostly up to 57.5 µM
# In short: as §1
# [1] = qHTS assay to identify inhibitors of the type 1 interferon - major histocompatibility complex class I in skeletal muscle: Counter screen cell viability and HiBit confirmation (AID 1347412); details: iHSKM muscle cells + IFN-b, HiBiT or CellTiter-Glo, 24 h; for activity change, negative = inhibition: at 45.9 µM (top of the series); further: potency means the concentration at half of the fitted maximal effect; on activity change, negative = inhibition: on the % scale 0 is the no-effect control and ±100 the full control effect; on all read-outs here: nearly all actives have a fitted effect of over 60% in size
# In short: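 Duplicate plates, pinned identically: one read for HiBiT-tagged endogenous HLA-B luminescence, the other for ATP-content viability via CellTiter Glo. Cells were genome-engineered human myoblasts given 4 ng/ml IFN-b; compounds 12-pt, 1:3 from 46 uM final; 24 hr exposure.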
# SKOV3 = assay: Primary qHTS to identify gynecologic anti-cancer compounds using libraries of approved drugs and bioactive compounds (AID 1345084); details: Gynecologic cancer cell panel viability, ATPlite luminescence, 48 h; series mostly up to 57.5 µM; further: nearly all actives have a fitted effect of over 55% in size; further: potency means the concentration at half of the fitted maximal effect; on activity change, negative = cytotoxicity: on the % scale 0 is the no-effect control and ±100 the full control effect
# In short: as §1
# astro = assay: Drug repurposing screens with cells derived from glioblastoma tumor samples (AID 1345199); details: viability, ATP luminescence, 48 h; series mostly up to 91.6 µM; further: on the % scale 0 is the no-effect control and ±100 the full control effect; nearly all actives have a fitted effect of over 40% in size
# In short: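 Primary testing used CD133+ neurospheres from four GBM patients, seven concentrations, 48 h exposure and ATP-based viability; confirmation added three slower-growing patient lines.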
# [2] = biological target: Nuclear receptor subfamily 1 group I member 2 (Rattus norvegicus) (UniProt Q9R1A7); assay: qHTS assay for small molecule activators of the rat pregnane X receptor (rPXR) signaling pathway (AID 651751; call rule not given here; further: 0% is about no effect); details: rPXR reporter cells, luciferase (One-Glo), 24 h
# Chain of Nuclear receptor subfamily 1 group I member 2 (Rattus norvegicus) (Q9R1A7 whole entry, looked up): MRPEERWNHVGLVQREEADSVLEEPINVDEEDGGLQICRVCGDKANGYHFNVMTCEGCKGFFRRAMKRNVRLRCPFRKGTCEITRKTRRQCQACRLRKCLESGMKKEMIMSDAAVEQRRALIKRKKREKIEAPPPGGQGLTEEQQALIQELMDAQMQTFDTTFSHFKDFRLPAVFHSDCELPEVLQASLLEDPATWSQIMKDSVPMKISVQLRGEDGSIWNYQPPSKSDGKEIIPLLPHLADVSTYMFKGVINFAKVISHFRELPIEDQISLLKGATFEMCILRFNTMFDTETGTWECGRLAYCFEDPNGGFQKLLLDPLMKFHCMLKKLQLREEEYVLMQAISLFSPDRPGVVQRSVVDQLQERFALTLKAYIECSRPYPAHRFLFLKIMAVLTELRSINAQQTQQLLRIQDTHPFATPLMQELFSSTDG
# [3] = qHTS assay for small molecule activators of the human pregnane X receptor (PXR) signaling pathway (AID 720659; call rule not given here; further: 0% is about no effect)
compound,measurement,setting,value
CC(=O)O[C@@H]1C[C@H](O)[C@@]23CO[C@H](O)[C@]1(C)C2C[C@@H](O)[C@]1(C)C3C(=O)[C@H](OC(C)=O)[C@@]2(C)[C@H](c3ccoc3)C[C@H]3O[C@]321 (some centres undefined),Potency,PA-1,0.562 µM (active)
same,Potency,Tov112D,0.316 µM (active)
CC(=O)c1cc(C(=O)N[C@@H](C)Cn2ccc(-c3ccc(C#N)c(Cl)c3)n2)[nH]n1,Potency,PA-1,inactive
same,Potency,Tov-21-G,inactive
same,Potency,Tov112D,inactive
O=C1NC(=O)C(c2cn3c4c(cccc24)CCC3)C1c1c[nH]c2ccccc12 (centres undefined),Potency,PA-1,3.16 µM (active)
same,Potency,Tov112D,5.01 µM (active)
COc1cc(N2CCOCC2)ccc1Nc1ncc(Cl)c(Nc2ccccc2NS(C)(=O)=O)n1,Potency,PA-1,2.82 µM (active)
same,Potency,Tov-21-G,3.16 µM (active)
Cc1cc(O)c(-c2ccc([C@@H](C)CN(C)C)cc2)c2c1[nH]c(=O)c1sccc12,Potency,PA-1,0.282 µM (active)
same,Potency,Tov-21-G,0.316 µM (active)
same,Potency,Tov112D,0.282 µM (active)
same,Potency,[1]; HiBiT,0.0787 µM (active)
same,"activity change, negative = inhibition",[1]; Viability,-2.3%
CC[C@]12C=CCN3CC[C@@]4(c5cc([C@@]6(C(=O)OC)C[C@H]7C[C@@H](C(C)(F)F)CN(Cc8c6[nH]c6ccccc86)C7)c(OC)cc5N(C)[C@H]4[C@@](O)(C(=O)OC)[C@@H]1OC(C)=O)[C@@H]32,Potency,PA-1,0.355 µM (active)
same,Potency,Tov-21-G,0.562 µM (active)
same,Potency,Tov112D,0.251 µM (active)
CC(C)NCC(C(=O)N1CCN(c2ncnc3c2C(C)CC3O)CC1)c1ccc(Cl)cc1 (centres undefined),Potency,PA-1,inactive
same,Potency,Tov-21-G,0.794 µM (active)
same,Potency,Tov112D,inactive
CC[C@H](CO)Nc1nc(NCc2ccc(-c3ccccn3)cc2)c2ncn(C(C)C)c2n1,Potency,PA-1,1 µM (active)
same,Potency,Tov112D,1.78 µM (active)
Cc1ccc([N+](=O)[O-])cc1S(=O)(=O)N(C)/N=C/c1cnc2ccc(Br)cn12,Potency,PA-1,0.199 µM (active)
same,Potency,Tov112D,0.355 µM (active)
same,Potency,[1]; HiBiT,0.0497 µM (active)
same,"activity change, negative = inhibition",[1]; Viability,-5.21%
N=c1nc2n(cc1F)C1OC(CO)C(O)C1O2 (centres undefined),Potency,PA-1,0.891 µM (active)
same,Potency,Tov-21-G,inactive
same,Potency,Tov112D,1.41 µM (active)
CC(Oc1ccc2[nH]nc(/C=C/c3cnn(CCO)c3)c2c1)c1c(Cl)cncc1Cl (centres undefined),Potency,PA-1,6.31 µM (active)
same,Potency,Tov-21-G,3.55 µM (active)
NC1(C(=O)NC(CCO)c2ccc(Cl)cc2)CCN(c2ncnc3[nH]ccc23)CC1 (centres undefined),Potency,PA-1,inactive
same,Potency,Tov-21-G,1.26 µM (active)
same,Potency,Tov112D,inactive
COC(=O)C1=CO[C@@H](O[C@@H]2O[C@H](CO)[C@@H](O)[C@H](O)[C@H]2O)[C@@H]2C(COC(C)=O)=C[C@H](O)[C@H]12,Potency,PA-1,inactive
same,Potency,Tov-21-G,inactive
same,Potency,Tov112D,inactive
CN[C@H](C(=O)N[C@H](C(=O)N(C)[C@H](/C=C(\C)C(=O)O)C(C)C)C(C)(C)C)C(C)(C)c1ccccc1,Potency,SKOV3,inactive
CCC1=CC2CN(C1)Cc1c([nH]c3ccccc13)[C@@](C(=O)OC)(c1cc3c(cc1OC)N(C)[C@H]1[C@@](O)(C(=O)OC)[C@H](OC(C)=O)[C@]4(CC)C=CCN5CC[C@]31[C@@H]54)C2 (some centres undefined),Potency,Tov-21-G,0.0891 µM (active)
same,Potency,Tov112D,0.0708 µM (active)
COc1cc2ncnc(Nc3cccc(O)c3)c2cc1OC,Potency,Tov-21-G,15.8 µM (active)
same,Potency,Tov112D,inactive
CN1CCN(c2ccc(C(=O)Nc3n[nH]c4ccc(Cc5cc(F)cc(F)c5)cc34)c(NC3CCOCC3)c2)CC1,Potency,Tov-21-G,inactive
same,Potency,Tov112D,inactive
same,Potency,[1]; HiBiT,17.6 µM (active)
same,Potency,[1]; Viability,27.9 µM (active)
N#Cc1cc(F)cc(-c2nc(-c3ccccn3)no2)c1,Potency,Tov112D,inactive
CCN1CCN(Cc2ccc(NC(=O)Nc3ccc(Oc4cc(NC)ncn4)cc3)cc2C(F)(F)F)CC1,Potency,[1]; HiBiT,5.57 µM (active)
same,"activity change, negative = inhibition",[1]; Viability,-17.1%
CCN(CC)c1ccc2c(O)c(C=Nc3ccc(CC(=O)O)c(-c4c5c(nc6ccccc46)CCC(C(=O)NN)C5)c3)c(=O)oc2c1 (centres undefined),Potency,Tov112D,inactive
COc1ccc(-c2cnc3ccc(NCc4ccc(S(N)(=O)=O)cc4)nn23)cc1OC,Potency,Tov-21-G,inactive
same,Potency,Tov112D,inactive
COc1ccc(Oc2cc(C)c(-c3csc(NC(=O)c4ccncc4)n3)c(C)c2)cc1,Potency,SKOV3,1 µM (active)
same,Potency,Tov112D,inactive
CS(=O)(=O)NCC1CCC(Nc2nc3c(s2)CCSc2ccccc2-3)CC1 (centres undefined),Potency,Tov-21-G,inactive
same,Potency,Tov112D,inactive
CC(C)=CCCC1(C)C=Cc2c(c(C)cc3c2[nH]c2ccccc23)O1 (centres undefined),Potency,SKOV3,8.91 µM (active)
same,Potency,Tov-21-G,inactive
same,Potency,Tov112D,inactive
Cc1ccc(N)cc1O,Potency,astro,inactive
same,max response,[2],0.897%
same,outcome,[3],inactive
C[C@H]1Oc2cc(cnc2N)-c2c(nn(C)c2C#N)CN(C)C(=O)c2ccc(F)cc21,Potency,Tov112D,inactive
same,"activity change, negative = inhibition",[1]; HiBiT,-24.3%
same,"activity change, negative = inhibition",[1]; Viability,-27.7%
O=C(Nc1ccc(S(=O)(=O)C(F)(F)F)cc1)C1=CCN(c2ncccc2C(F)(F)F)CC1,Potency,Tov-21-G,inactive
CO[C@H]1/C=C/[C@@](C)(O)/C=C/C(=O)O[C@H](C)[C@@H](C)CC/C=C/1C,Potency,SKOV3,12.6 µM (active)
same,Potency,Tov-21-G,10 µM (active)
COc1cc2ncnc(N3CCC(Oc4cnc5ccccc5n4)C3)c2cc1OC (centres undefined),Potency,Tov112D,1 µM (active)
CCOc1cc(N2CCC(O)CC2)ccc1Nc1ncc2c(n1)N(C1CCCC1)CCC(=O)N2C,Potency,SKOV3,8.91 µM (active)
same,Potency,Tov112D,inactive
CC1=C(CO)C(=O)O[C@@H]([C@@H](C)[C@H]2CC[C@H]3[C@@H]4C[C@H]5O[C@]56[C@@H](O)C=CC(=O)[C@]6(C)[C@H]4CC[C@]23C)C1,Potency,SKOV3,8.91 µM (active)
same,Potency,Tov-21-G,7.08 µM (active)
same,Potency,Tov112D,10 µM (active)
same,Potency,[1]; HiBiT,0.883 µM (active)
Cn1cncc1C(N)(c1ccc(Cl)cc1)c1ccc2c(c1)c(-c1cccc(Cl)c1)cc(=O)n2C (centres undefined),Potency,SKOV3,inactive
same,"activity change, negative = inhibition",[1]; Viability,-22.3%
Cc1ccccc1C#Cc1ccc(CCC(=O)O)cc1,Potency,Tov-21-G,17.8 µM (active)
CCCCC1CCN(CCCC(=O)c2ccccc2C)CC1,Potency,SKOV3,inactive
same,Potency,Tov-21-G,inactive
N#Cc1ccc(-c2cnc3[nH]cc(NC(=O)c4cccnc4)c3c2)cc1,Potency,Tov112D,inactive
O=C(NOCC(O)CO)c1ccc(F)c(F)c1Nc1ccc(I)cc1F (centres undefined),Potency,SKOV3,inactive
same,Potency,Tov112D,inactive
COc1cccc(Nc2ncnn3ccc(CN4CC[C@@H](N)[C@H](O)C4)c23)c1,Potency,Tov-21-G,5.62 µM (active)
same,Potency,[1]; HiBiT,6.25 µM (active)
O=C(c1cn(Cc2cncn2Cc2ccc(Br)cc2)cc1-c1cccc2ccccc12)N1CCOCC1,Potency,SKOV3,17.8 µM (active)
same,Potency,Tov112D,inactive
CCCCNc1ncc2c(-c3ccc(F)cc3)nn(CC3CCC(N)CC3)c2n1 (centres undefined),Potency,Tov-21-G,7.94 µM (active)
CC(=O)NCC(=O)N1C2CCC1c1cc(Nc3ncc(C(F)(F)F)c(NC4CCC4)n3)ccc12 (centres undefined),Potency,Tov-21-G,8.91 µM (active)
CN(C)C/C=C/C(=O)Nc1cc2c(Nc3ccc(F)c(Cl)c3)ncnc2cc1OC1CCOC1 (centres undefined),Potency,Tov-21-G,5.62 µM (active)
COc1ccc(CC2C(=O)NC(C)C(=O)N(C)C3Cc4ccc(cc4)Oc4cc(ccc4OC4OC(CO)C(O)C(O)C4O)CC(C(=O)NC(C)C(=O)NC(C)C(=O)N2C)N(C)C3=O)cc1 (centres undefined),Potency,SKOV3,1.41 µM (active)
same,Potency,Tov-21-G,1.26 µM (active)
same,Potency,Tov112D,0.501 µM (active)
Cn1cc(S(=O)(=O)c2ccc(Cl)cc2)c2cccc(N3CCNCC3)c21,Potency,Tov-21-G,20 µM (active)
same,Potency,Tov112D,28.2 µM (active)
CC[C@H](C)[C@H](NC(=O)[C@H]([C@@H](C)CC)N(C)C(C)=O)C(=O)N[C@H](C(=O)N[C@@H](CC(C)C)C(=O)[C@@]1(C)CO1)[C@@H](C)O,Potency,Tov112D,0.1 µM (active)
Cc1ncc(CCCN(C)C)cc1Nc1ncc2c(n1)-c1ccc(C(F)(F)F)cc1NC(=S)C2,Potency,Tov-21-G,inactive
CC(C)(C)Nc1nc2cc(Cl)c(Cl)cc2nc1S(C)(=O)=O,Potency,SKOV3,20 µM (active)
same,Potency,Tov-21-G,28.2 µM (active)
COc1cc2ncnc(Nc3cccc(Cl)c3F)c2cc1OC(=O)N1CCN(C)C[C@H]1C,Potency,Tov112D,22.4 µM (active)
CN1CCN(C(=O)c2ccc3cc(CCNc4ncnc5ccc(C#N)cc45)ccc3c2)CC1,Potency,Tov-21-G,inactive
same,Potency,Tov112D,inactive
same,"activity change, negative = inhibition",[1]; Viability,5.79%
C[C@@H]1C[C@H]2O[C@@H]2/C=C\C=C\C(=O)Cc2c(Cl)c(O)cc(O)c2C(=O)O1,"activity change, negative = cytotoxicity",Tov112D,-26.2% [at 11.6 µM]
C=C1C(=O)OC2C1CCC(=C)C1CC(OC(C)=O)C(=C)C12 (centres undefined),Potency,SKOV3,inactive
same,Potency,Tov112D,inactive
C=C1C(=O)O[C@@H]2[C@H]1CCC(C)=C1CCC(=O)O[C@]12C,Potency,Tov112D,inactive
CNS(=O)(=O)c1ccccc1Nc1nc(Nc2ccc(N3CCN(C)CC3)cc2OC)ncc1Cl,Potency,SKOV3,3.55 µM (active)
same,Potency,Tov112D,10 µM (active)
